From PubChem BioAssay
tim10-1 inh: growth inhibitors of tim10-1 mutant yeast; S. cerevisiae tim10-1 ts strain growth, BacTiter-Glo, 24 h; inhibition, % at 20 µM; 2.2% of 330,000 active; AID 463190;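 active = inhibition of at least 40%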;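 note: mutant grown at 25 °C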
PfHsp90 set2: inhibits growth of yeast expressing Plasmodium falciparum Hsp90; 0.32% of 310,000 active; inhibition, % at 9.4 µM; S. cerevisiae expressing PfHsp90, BacTiter-Glo ATP, 48 h; yeast lacking PDR1 and PDR3 efflux regulators; AID 504621;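 active = every replicate shows inhibition above about 80%, whatever the replicate mean, limit read from the data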
tim23-1 inh: inhibits growth of tim23-1 mutant yeast | S. cerevisiae tim23-1 growth, BacTiter-Glo luminescence, 24 h | inhibition, % at 20 µM | 1.3% of 330,000 active | AID 463212;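 active = growth inhibition of the mutant yeast at or above 50%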;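 note: temperature-sensitive mutant grown at 25 °C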
TIM10 inh: inhibits growth of TIM10 yeast strain; AID 463195; S. cerevisiae TIM10 strain growth, BacTiter-Glo luminescence, 24 h; 1.4% of 330,000 active; inhibition, % at 10 µM;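 active = inhibition of 40% or more at the single tested concentration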;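 note: wild-type TIM10 isogenic control strain grown at permissive 25 °C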
NALP1 yeast inh: inhibitors of NALP1 inflammasome in yeast; 0.61% of 280,000 active; inhibition, % at 10 µM; S. cerevisiae NALP1/ASC/caspase-1 growth, X-gal OD620, 72 h; in the data active = inhibition mostly above about 24%, no sharp cut-off; inactive = mostly below about 32%
NLRP3 yeast inh: blocks the NALP3 inflammasome reconstituted in yeast. Yeast reconstituted NLRP3/ASC/caspase-1, beta-gal luminescence, 24 h. inhibition, % at 10 µM. 0.39% of 330,000 active. AID 2825;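 active = inhibition of 50% or more; inactive = inhibition below 50%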
tim10-1 conf: confirmation of tim10-1 mutant yeast growth inhibitors. AID 463213. shares compounds with tim10-1 inh. S. cerevisiae tim10-1 ts strain growth, BacTiter-Glo, 24 h. 56% of 7,400 active. inhibition, % at 20 µM;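 active = inhibition of yeast growth at or above a set limit in either of two repeat tests at 20 µM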;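 note: tim10-1 mutant grown at permissive 25 °C to find synthetic lethal compounds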
A number is an active result; i = inactive; nt = no result shown. Most compounds without a hit are left out; they make up all but 4.2% or so of the library.

SMILES	tim10-1 inh	PfHsp90 set2	tim23-1 inh	TIM10 inh	NALP1 yeast inh	NLRP3 yeast inh	tim10-1 conf
O=C(/C=C/c1ccco1)c1ccc(O)cc1	i	nt	i	i	i	i	nt
CCc1cc2c(NCc3ccco3)ncnc2s1	i	nt	i	i	i	i	nt
CCc1ccc2[nH]c(=O)c(C3C(C#N)=C(N)Oc4c3ccc3cccnc43)cc2c1 (centres undefined)	41	i	i	i	i	i	i
Cc1ccc(CNC(=O)c2ccc(NC(=O)C3=CSCCO3)cc2)cc1	i	i	i	i	i	i	nt
COc1ccc(C(C(=O)NC2CCCC2)N(C(=O)c2ccoc2C)c2ccc(C)c(C)c2)cc1 (centres undefined)	41	i	i	i	i	i	i
CCN(CC)CCN(C(=O)c1cc2ccccc2cc1OC)c1nc2ccc(OC)cc2s1	56	i	i	i	i	i	i
O=c1c(Cl)c(N2CCN(c3ccc(F)cc3)CC2)cnn1C12CC3CC(CC(C3)C1)C2	48	i	i	i	i	i	i
O=C(NCCCCc1ccccc1)c1ccc(F)cc1	i	i	i	i	nt	i	nt
COc1ccccc1CNC(=O)Nc1cccs1	i	i	i	i	i	i	nt
Cc1oc(-c2ccccc2F)nc1CSCC(=O)NC1CCC(C)CC1 (centres undefined)	40	i	i	i	i	i	i
N/C(=N\OC(=O)CCC1CCCCC1)c1cccnc1	46	i	i	i	i	i	38
NS(=O)(=O)c1ccc(-c2ccc(/C=N/NC(=O)c3ccc([N+](=O)[O-])cc3)o2)cc1	i	i	i	i	i	i	nt
O=C(Nc1nc2c(Cl)c(Cl)ccc2s1)C1CC1	i	i	i	i	i	i	nt
CN(C)C(C)(C)C#CCCCCC#CC(C)(C)N(C)C	i	i	i	i	i	i	nt
CCN1C(=O)[C@H]2[C@@H](c3ccc(-c4cccc(Cl)c4)cc3)N[C@@](C)(C(=O)OC)[C@H]2C1=O	i	i	i	i	nt	i	nt
CCOC(=O)c1c(N2C(=O)C3CC(C)=C(C)CC3C2=O)sc(C)c1C (centres undefined)	40.3	i	i	i	i	i	i
CCCCCn1c(CNC(=O)c2cccs2)nc2ccccc21	i	i	i	i	i	i	nt
COc1ccc(OC)c(NC(=S)NCCSc2ccc(C)cc2)c1	44	i	i	i	i	i	i
N#Cc1c(-c2ccc(Cl)cc2)n(O)c2ccccc12	nt	i	nt	nt	nt	nt	nt
CCOC(=O)N1CCC(C(=O)NNC(=O)c2ccc(Cl)cc2Cl)CC1	i	i	i	i	i	i	nt
COc1ccc(C(C)=O)c(Oc2nc(CN3CCOCC3)nc3scc(-c4cccs4)c23)c1	40	i	i	i	i	i	i
CC(=O)Oc1ccc(/C=N/NS(=O)(=O)c2ccccc2)cc1	44	i	i	i	i	i	44
COc1ccc(-c2nc(C)ncc2-c2ccccc2)c(O)c1	41	i	i	i	i	i	i
Cc1ccc(N2CCN(S(=O)(=O)c3ccc4c(c3)NC(=O)C(C)C(=O)N4)CC2C)cc1 (centres undefined)	i	i	i	i	i	i	nt
O=C(NN1CCOCC1)c1ccc(Br)cc1	42	i	i	i	nt	i	i
SMILES	tim10-1 inh	PfHsp90 set2	tim23-1 inh	TIM10 inh	NALP1 yeast inh	NLRP3 yeast inh	tim10-1 conf
O=C(c1cc(-c2ccco2)nn1-c1cccc(Cl)c1)N1CCCCC1	46	i	i	i	i	i	i
C=C1CCC[C@]2(C)C[C@H]3OC(=O)C(CN(C)CC(OC)OC)[C@H]3CC12 (some centres undefined)	42	i	i	i	i	i	41
COc1ccc(C2c3ccc4ccccc4c3Oc3ncn(CCN4CCOCC4)c(=N)c32)cc1 (centres undefined)	i	i	i	i	i	i	nt
Cc1c(C)[n+](=O)c2c(n1[O-])C(Br)CCC2Br (centres undefined)	i	i	i	i	i	i	nt
Fc1ccc(-c2nnc(CN3CCN(c4ncc(C(F)(F)F)cc4Cl)CC3)o2)cc1	49	nt	i	i	i	i	i
CCOc1ccc(S(=O)(=O)NC2CCCCCC2)cc1	i	i	i	i	i	i	nt
C=C1CCC[C@]2(C)C[C@H]3OC(=O)C(CN4CCCCC4CO)[C@H]3CC12 (some centres undefined)	48	i	i	i	i	i	37
COC(=O)c1ccc2c(c1)N(C)S(=O)(=O)c1cnc(SCC(=O)C(C)(C)C)nc1-2	i	nt	i	i	i	i	nt
COc1ccc(OC)c2nc(-c3ccc4c(c3)OCO4)ccc12	41	i	i	i	i	i	34
N/C(=N\OC(=O)c1ccco1)c1ccccc1	i	i	i	i	i	i	nt
Nc1cc(C(=O)OCC(=O)NNC(=O)c2ccccc2)ccc1Cl	i	i	i	i	nt	i	nt
CC(C)(C)NC(=O)C1CCN(C(=O)c2ccco2)CC1	i	i	i	i	i	i	nt
CC(=O)NN1C(=O)/C(=C\c2ccc(O)cc2)SC1=S	i	i	i	i	i	i	nt
COc1ccc(CNCc2c(F)cccc2F)cc1OC	i	i	i	i	i	i	nt
C/C(=N\NC(=S)NC(C)C)c1ccccc1OC(F)F	41	i	i	i	i	i	30
O=C(COC(=O)CCc1ccccc1)Nc1ncc(Cl)cc1Cl	i	i	i	i	i	i	nt
O=C1OC(c2ccco2)=N/C1=C\c1ccc(-c2cccc(C(F)(F)F)c2)o1	46	i	i	i	i	i	i
Cc1ccc(Sc2nnc(Cc3ccccc3)c3ccccc23)cc1	41	nt	i	i	i	i	i
O=C(N/N=C/C(Cl)=C/c1ccccc1)c1ccncc1	i	i	i	i	i	i	nt
CCCC(=O)Nn1cnc2c(c1=O)C1(CCCC1)Cc1ccccc1-2	45	i	i	i	i	i	36
NC1=NC[C@@H](Cc2ccc(O)cc2)N1CCC12CC3CC(CC(C3)C1)C2	i	i	i	i	nt	i	nt
CC(C)c1ccc(-c2cc(C(=O)N3N=C(C(F)F)CC3(O)C(F)F)c3ccccc3n2)cc1 (centres undefined)	41.3	111.2	i	i	i	i	i
Cc1ccccc1CN1CCN(CC(=O)NCc2ccccc2)CC1	i	i	i	i	i	i	nt
CCOC(=O)C1CCN(C(=S)Nc2ccc(CC)cc2)CC1	i	i	i	i	i	i	nt
CC(C)NC(=O)c1cc(-c2ccco2)nn1-c1ccc(Cl)cc1	44	i	i	i	i	i	i
